In the library only some 1.3% were active in any assay of this set; here they are far more common.
RAD54 inh: inhibitors of human RAD54 branch migration, primary screen, biochemical, fluorescence, single point; DNA repair and recombination protein RAD54-like (Homo sapiens), Q92698; RAD54 Holliday junction branch migration, FAM/BHQ fluorescence; inhibition, % at 10.4 µM; 360,000 tested, 0.14% active;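 active means mean normalized replicate activity at least 40 and at least half of replicates scoring 40 or more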;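 further: 0% = median of neutral control wells and 100% = median of positive control wells; inhibitors cause a drop in the FAM fluorescence signal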
UBC13 inh: UBC13 polyubiquitin chain formation inhibitors, primary screen, biochemical, TR-FRET, uHTS. Ubiquitin-conjugating enzyme E2 N (Homo sapiens), P61088. inhibition, % at 20 µM. 330,000 tested, 0.47% active; in the data active means inhibition above about 45%, passing the limit was not always enough
MIN6 prolif-1: inducers of MIN6 beta-cell proliferation, primary screen, ATP luminescence, uHTS; proliferation, % at 10 µM; MIN6 cells proliferation, ATPlite luminescence, 48 h; cells starved in 0.2% serum; 100% = growth in 10% serum; 330,000 tested, 0.29% active; AID 2380, 2010;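 active means compounds whose signal lies at least 3.5 SD above the mean of all wells on their plate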;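 further: 0% = DMSO-treated cells in low-serum medium and 100% = 10% serum control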
PREPL inh: PREPL enzyme inhibitors, primary screen, biochemical, fluorescence polarization; 320,000 tested, 0.68% active; recombinant PREPL, fluorescence polarization activity-based probe; inhibition, % at 5.96 µM; in the data active means inhibition above about 43%;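 further: 0% = enzyme with DMSO and 100% = wells lacking enzyme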
Target sequence (Q4J6C6 whole entry, looked up): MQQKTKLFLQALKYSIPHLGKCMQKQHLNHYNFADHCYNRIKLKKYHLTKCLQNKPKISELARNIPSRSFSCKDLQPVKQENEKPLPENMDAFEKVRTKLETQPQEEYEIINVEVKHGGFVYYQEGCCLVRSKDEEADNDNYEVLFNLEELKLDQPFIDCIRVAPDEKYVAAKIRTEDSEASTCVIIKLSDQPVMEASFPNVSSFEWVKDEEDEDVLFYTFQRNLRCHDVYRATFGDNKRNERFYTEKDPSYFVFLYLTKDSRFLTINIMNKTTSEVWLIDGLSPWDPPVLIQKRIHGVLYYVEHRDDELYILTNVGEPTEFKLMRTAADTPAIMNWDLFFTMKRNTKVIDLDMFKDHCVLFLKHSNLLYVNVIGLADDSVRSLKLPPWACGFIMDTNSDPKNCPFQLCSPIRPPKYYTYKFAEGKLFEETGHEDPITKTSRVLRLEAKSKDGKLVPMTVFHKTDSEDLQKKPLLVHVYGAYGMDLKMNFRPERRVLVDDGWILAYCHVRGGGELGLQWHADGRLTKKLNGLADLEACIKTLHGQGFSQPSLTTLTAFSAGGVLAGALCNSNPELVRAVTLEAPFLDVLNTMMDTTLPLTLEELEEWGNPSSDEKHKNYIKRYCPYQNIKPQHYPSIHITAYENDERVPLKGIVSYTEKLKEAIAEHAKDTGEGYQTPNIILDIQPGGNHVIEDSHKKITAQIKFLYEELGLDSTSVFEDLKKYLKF
RAD52 anneal inh: RAD52 DNA annealing inhibitors, primary screen, biochemical, FRET, single point, set 2; 360,000 tested, 0.46% active; inhibition, % at 18.7 µM; recombinant RAD52 DNA annealing, FRET fluorescence;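 active means every replicate showing at least 50% inhibition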
DNA FID counter: compounds displacing fluorescent DNA intercalator, primary screen, artefact control for HCV NS3 helicase inhibitor project, biochemical, FID fluorescence | inhibition, % at 7.9 µM | 290,000 tested, 0.17% active | DNA fluorescent intercalator displacement; in the data active means inhibition above about 37%;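 further: 0% = vehicle and 100% = reference compound; higher means more ethidium bromide displaced from hairpin DNA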
MIN6 prolif-2: inducers of beta-cell proliferation in MIN6, confirmation, MIN6 cells, mouse; ATPlite luminescence, 48 h; cells kept in 0.2% serum; scaled between 0.2% and 10% serum; AID 463095, 2010; 920 tested, under 10 active; shares compounds with MIN6 prolif-1; proliferation increase, % at 50 µM;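 active means proliferation increase above 40% at any of the four tested concentrations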
The depositor's hits bear a star.

CC(C)NC(=O)N1[C@H](CO)[C@@H]2c3ccccc3N(C(=O)c3ccc(F)cc3)C[C@@H]21 was read as RAD54 inh -0.5.
`CCOC(=O)c1c2c(n(C)c1C)C(=O)C(=O)c1ccc(Br)cc1-2` gave RAD54 inh 1.7, UBC13 inh -60.9, MIN6 prolif-1 -5.9, PREPL inh 13.3 and DNA FID counter 1.9.
CC(C)(C)NC(=O)C12CC3CC(CC(Cl)(C3)C1)C2 was read as UBC13 inh 9.3, MIN6 prolif-1 8.0*, PREPL inh -1.3, RAD52 anneal inh -8.1, DNA FID counter 0.0 and MIN6 prolif-2 -1.8.
C[C@@H]1CN([C@@H](C)CO)C(=O)c2cc(C#Cc3ccncc3)cnc2O[C@@H]1CN(C)S(=O)(=O)c1ccccc1F was read as RAD54 inh 0.0 and RAD52 anneal inh -0.7.
For c1ccc2c(N3CCCC3)nc(-c3ccncc3)nc2c1 the results were UBC13 inh -5.9, MIN6 prolif-1 13.8*, PREPL inh 3.5, DNA FID counter -10.0 and MIN6 prolif-2 -6.1.
For CO[C@H]1CN(C)C(=O)c2cc(NC(=O)C3CCCC3)ccc2OC[C@@H](C)N(C(C)=O)C[C@@H]1C the results were RAD54 inh 12.6.
`NC(=O)c1nsc(C(=O)N(c2ccc3c(c2)OCCO3)C(C(=O)NCC2CCCO2)c2ccc(F)cc2)c1N` (stereo not given) gave RAD54 inh -18.3, UBC13 inh 42.0, MIN6 prolif-1 -2.2, PREPL inh 16.9, RAD52 anneal inh -3.0 and DNA FID counter -36.9.
For COCC(=O)N(C)C[C@@H]1Oc2cc(-c3cccnc3)ccc2S(=O)(=O)N([C@H](C)CO)C[C@H]1C the results were RAD54 inh 1.5 and RAD52 anneal inh -0.1.
O=S(=O)(c1cnccc1N1CCN(/N=C/c2ccccc2)CC1)N1CCCCC1 was read as RAD54 inh 0.6, UBC13 inh 2.6, MIN6 prolif-1 5.6*, PREPL inh 42.5, DNA FID counter -4.5 and MIN6 prolif-2 0.1.
Screening Cc1ccc(OCCN2C(=O)NC3(CCc4ccccc4C3)C2=O)cc1 (stereo not given) returned UBC13 inh 9.9, MIN6 prolif-1 7.2*, PREPL inh -68.1, RAD52 anneal inh -22.3, DNA FID counter -19.5 and MIN6 prolif-2 -5.5.
Screening CCCNC(=O)c1ccc2nc(-c3ccccc3)c(-c3ccccc3)nc2c1 returned RAD54 inh -1.9, UBC13 inh 7.6, MIN6 prolif-1 -1.4, PREPL inh -8.4, RAD52 anneal inh -10.2 and DNA FID counter -3.6.
For Cc1ccc(-n2ncc(C(=O)Nc3cc(Cl)ccc3Cl)c2C2CCNCC2)cc1 the results were UBC13 inh 8.3, MIN6 prolif-1 -4.3, PREPL inh 2.3, RAD52 anneal inh -7.5 and DNA FID counter 16.6.
Screening COc1ccc(C(=O)N/N=C/c2cccnc2)cc1 returned RAD54 inh -11.8, UBC13 inh -2.7, MIN6 prolif-1 -3.5, PREPL inh 17.6, RAD52 anneal inh -1.4 and DNA FID counter -9.3.
COc1cc(N)c(Cl)cc1C(=O)OCC(=O)NCC1CCCCC1 was read as RAD54 inh 6.9, UBC13 inh 4.1, MIN6 prolif-1 8.8*, PREPL inh 10.0, RAD52 anneal inh -14.1 and MIN6 prolif-2 -5.5.
CC(NC(=O)CN1C(=O)NC2(CCCCCCC2)C1=O)c1ccccc1 (stereo not given) was read as RAD54 inh -3.4, UBC13 inh -2.2, MIN6 prolif-1 9.5*, PREPL inh 2.8, RAD52 anneal inh 4.1 and MIN6 prolif-2 -0.1.
O=c1[nH]c2ccc(Cl)cc2c(=O)n1Cc1ccco1 was read as RAD54 inh -16.5, UBC13 inh 21.8, MIN6 prolif-1 7.2*, PREPL inh -0.6, DNA FID counter -1.1 and MIN6 prolif-2 -2.4.
`N#CC1=C(N)C(C#N)(C#N)C(c2cccnc2)C2CCCC=C12` (stereo not given) gave UBC13 inh 8.0, MIN6 prolif-1 -0.7, PREPL inh 17.1 and DNA FID counter -1.6.
For O=S(=O)(c1ccccc1)N1CCN(c2cccc(Cl)c2)CC1 the results were RAD54 inh 7.3, UBC13 inh 3.9, MIN6 prolif-1 7.2*, PREPL inh -21.1, RAD52 anneal inh -3.2, DNA FID counter -18.6 and MIN6 prolif-2 -5.8.
Screening CC(=O)Nc1nnc(SCC(=O)NCc2ccc3c(c2)OCO3)s1 returned RAD54 inh 4.0, UBC13 inh 2.3, MIN6 prolif-1 13.3*, PREPL inh -0.1, RAD52 anneal inh -12.2, DNA FID counter -3.6 and MIN6 prolif-2 -1.6.
C[C@@H]1CCCCO[C@H](CN(C)Cc2ccc3c(c2)OCO3)[C@@H](C)CN([C@@H](C)CO)C(=O)c2cc(NS(C)(=O)=O)ccc2O1 was read as RAD54 inh 1.1 and RAD52 anneal inh 18.8.
For COc1ccc(CNc2cc(C)ccc2C)c(OC)c1OC the results were RAD54 inh -5.2, UBC13 inh 6.4, MIN6 prolif-1 9.2*, PREPL inh 5.3, DNA FID counter -7.7 and MIN6 prolif-2 -4.4.
c1ccc2c(c1)OCC(c1csc3ncnc(N4CCOCC4)c13)O2 (stereo not given) was read as UBC13 inh 5.9, MIN6 prolif-1 5.3*, PREPL inh -1.8, DNA FID counter -6.5 and MIN6 prolif-2 -4.0.
Cc1ccc2c(c1)cc(CN(Cc1ccc3c(c1)OCO3)C(=O)c1ccccc1)c1nnnn12 was read as RAD54 inh 9.7, UBC13 inh 5.7, MIN6 prolif-1 8.0*, PREPL inh 16.1, DNA FID counter 0.0 and MIN6 prolif-2 -2.6.
`Cc1nc(N)c(C#N)c(-c2ccccc2)c1C` gave RAD54 inh 9.9, UBC13 inh 2.0, MIN6 prolif-1 5.9*, PREPL inh -4.2, DNA FID counter -8.1 and MIN6 prolif-2 3.1.
`Cc1ccccc1-c1nc(CN2CCN(C(=O)c3ccco3)CC2)c(C)o1` gave RAD54 inh -12.2, UBC13 inh -1.6, MIN6 prolif-1 8.9*, PREPL inh 12.0, RAD52 anneal inh -20.4, DNA FID counter -26.0 and MIN6 prolif-2 -4.7.
